Screens from PubChem BioAssay.
KCNQ2 block = blocks the rat KCNQ2 potassium channel | B-score at 10 µM | 310,000 tested, 1.1% active | CHO-K1 KCNQ2, FluxOR thallium flux, 20 min; stronger effect = lower value | O88943 | AID 2156;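 active = fluorescence ratio B-score at most minus 3 library SDs, with starting brightness B-score within 2 library SDs, cut at about -5.5 in these data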
KCNQ2 pot = potentiators of rat KCNQ2 potassium channel; O88943; CHO-K1 KCNQ2, FluxOR thallium flux fluorescence; stronger effect = higher value; B-score at 10 µM; 310,000 tested, 0.54% active;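 active = fluorescence ratio B-score at least 3 SD of library B-scores, with initial fluorescence B-score within 3 of them, cut at about 5.3 in these data; same plate scores as AID 2156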;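 note: B-score of peak minus minimum over baseline fluorescence ratio after K+ and Tl+ stimulus; positive B-score means potentiation of KCNQ2 with more thallium influx and brighter signal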
Kir21 confirm = confirmation of mouse Kir2.1 potassium channel inhibitors; shares compounds with KCNQ2 pot; Kir2.1-expressing cells, FluxOR thallium flux fluorescence; stronger effect = lower value; Tl flux remaining, % of negative control (stronger effect = lower value), % at 10 µM; 2,300 tested, 41% active;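 active = Primary-screen hit whose thallium flux fell at least 3 control SD below untreated wells in both duplicates, with normal baseline fluorescence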
HEK293 ctr = parental HEK293 activity in Kir2.1 inhibitor counter-screen. 2,300 tested, 19% active. shares compounds with KCNQ2 pot. parental HEK293 cells, FluxOR thallium flux fluorescence; 0% = unstimulated blank wells. FluxOR signal as % of negative control (100 = no effect), % at 10 µM. AID 2105;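 active = dye signal at least 3 control SD above or below untreated wells in both duplicates, raw fluorescence within 3, either direction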;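 note: percent is based on the flux ratio of peak minus minimum fluorescence over baseline F0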
CHO-K1 Tl ctr = alters thallium flux in parental CHO-K1 cells, KCNQ2 counter-screen; activity increase over 3SD of controls, % at 10 µM; 1,200 tested, 43% active; AID 2282; shares compounds with KCNQ2 pot; FluxOR thallium flux fluorescence; zero = vehicle mean+3SD, 100% = vehicle-minus-blank window;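 active = signal rise of at least 3 SD above the untreated control mean, in both duplicate wells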;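 note: counter screen of KCNQ2 potentiator hits so any rise reflects channel-independent effects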
KCNQ1 sel pot = tests whether KCNQ2 potentiators also act on human KCNQ1; shares compounds with KCNQ2 pot; CHO KCNQ1 stable, FluxOR thallium flux fluorescence; beyond 3SD, as % of vehicle-control signal; activation over 3SD threshold, % at 10 µM; 1,200 tested, 28% active;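 active = fluorescence ratio rise of at least 3 SD of vehicle wells above their mean, in both replicate wells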
KCNQ2 pot confirm = rat KCNQ2 channel potentiator confirmation | shares compounds with KCNQ2 pot | CHO-KCNQ2 cells, FluxOR thallium flux fluorescence | potentiation, less the hit threshold, % at 10 µM | 1,200 tested, 68% active | AID 2287;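 active = fluorescence ratio rising 3 SD or more over the vehicle control mean in both replicates, plus primary screen hit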;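 note: peak minus minimum thallium fluorescence divided by baseline after K/Tl stimulus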
Kir21 spec = selectivity of KCNQ2 potentiators: effect on mouse Kir2.1; shares compounds with KCNQ2 pot; HEK293 Kir2.1, FluxOR thallium flux fluorescence; activity over 3SD threshold, % at 10 µM; 1,200 tested, 2% active; AID 2345;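 active = fluorescence ratio rise of at least 3 SD above the vehicle-control mean, seen in both replicates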
KCNQ2 W236L pot = rat KCNQ2 W236L mutant potentiation by KCNQ2 potentiators; shares compounds with KCNQ2 pot; CHO KCNQ2-W236L, automated patch clamp current; current increase over 3SD of negative controls (%), stronger effect = higher value, % at 25 µM; 940 tested, 10% active; AID 2558;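 active = current increase at least 3 SD of the untreated controls above them in both duplicate recordings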
Large screens that a line does not name were inactive (follow-up assays come after a bar, where shown). The list is not random: actives were taken first. Their share in the collection is about 1.6%.

CCOC(=O)Cc1csc(NC(=S)NC(=O)c2ccccc2)n1	none (no result: KCNQ2 pot)
CNC[C@@H](CC1CCCCC1)NC[C@H](CC(C)C)NCCc1cccc(C(F)(F)F)c1	none (no result: KCNQ2 pot) | Kir21 confirm 28% | HEK293 ctr inactive
Cc1ccc(C(=O)Nc2ccccc2)cc1S(=O)(=O)Nc1ccc(Cl)cn1	none (no result: KCNQ2 pot)
COC(=O)C1=CN(c2ccc(F)cc2)C=C(C(=O)OC)C1c1cccc(Br)c1	none (no result: KCNQ2 pot)
COc1ccc(CCN2CCCC(CN(C)Cc3cc(OC)c(OC)c(OC)c3)C2)cc1 (configuration not stated)	none
O=c1c2ccc(Cl)cc2nc(-c2cccc(C(F)(F)F)c2)n1O	KCNQ2 pot 18 | Kir21 confirm inactive | HEK293 ctr 498% | CHO-K1 Tl ctr inactive | KCNQ1 sel pot inactive | KCNQ2 pot confirm 66 | Kir21 spec 4.2 | KCNQ2 W236L pot inactive
CS(=O)(=O)N1CC2CCCN2c2ccc(C(F)(F)F)cc21 (configuration not stated)	none
Cc1cccc(-n2c(C)cc(/C=N/NC(=O)c3cccc([N+](=O)[O-])c3C)c2C)c1	none
Cc1sc2ncnc(N/N=C/c3ccccc3O)c2c1C	none (no result: KCNQ2 pot)
CN(CCNS(=O)(=O)c1ccc2c(c1)oc(=O)n2C)Cc1ccccc1	none (no result: KCNQ2 pot)
COc1ccc(NC(=O)C2CC3CCC2C3)c(OC)c1 (configuration not stated)	KCNQ2 pot 9.81 | Kir21 confirm inactive | HEK293 ctr inactive | CHO-K1 Tl ctr 68.9 | KCNQ1 sel pot 57.5 | KCNQ2 pot confirm 60.7 | Kir21 spec inactive | KCNQ2 W236L pot inactive
Oc1c(Cl)cc(Cl)c2cccnc12	KCNQ2 pot 7.8 | Kir21 confirm inactive | HEK293 ctr 176% | CHO-K1 Tl ctr inactive | KCNQ1 sel pot inactive | KCNQ2 pot confirm 11 | Kir21 spec inactive | KCNQ2 W236L pot inactive
Cc1cccc(CCNC(=O)COc2cc(=O)n(C)c3ccccc23)c1	none (no result: KCNQ2 pot)
Cc1ccc(Nc2cc(C)nc3ccc(C)cc23)cc1	none | Kir21 confirm 48% | HEK293 ctr inactive
COc1ccc(-n2c(CSc3nc(C)cc(C)n3)nnc2SCC(=O)Nc2nccs2)cc1	none
O=C(Nc1ccc2c(c1)OCCO2)c1cccnc1Oc1ccc(Cl)cc1	none (no result: KCNQ2 pot)
COc1ccc(N=N/C(=C\O)C(=O)c2cccs2)cc1	none (no result: KCNQ2 pot)
CC(OC(=O)CCc1ccccc1)C(=O)Nc1ccc(Cl)cn1 (configuration not stated)	none (no result: KCNQ2 pot)
CSc1nc(Cc2ccccc2)nc2ccccc12	none (no result: KCNQ2 pot)
Cc1c(C)n(Cc2ccccc2)c2ccc(C(=O)OCCCN(C)C)cc12	none (no result: KCNQ2 pot) | Kir21 confirm 24% | HEK293 ctr inactive
Cc1ccc2nc(Cl)c(CNCc3ccccc3)cc2c1	none (no result: KCNQ2 pot) | Kir21 confirm 20.5% | HEK293 ctr inactive
O=C(c1cccc(Cl)c1)N1CCC(c2nc3ccccc3[nH]2)CC1	none
Cc1ccc(/C=C(\NC(=O)c2ccc(C)cc2)c2nc(=S)[nH][nH]2)cc1	KCNQ2 pot 6 | Kir21 confirm inactive | HEK293 ctr inactive | CHO-K1 Tl ctr inactive | KCNQ1 sel pot inactive | KCNQ2 pot confirm inactive | Kir21 spec inactive
CCC(NC(=O)NC1CCCCC1)c1ccccc1 (configuration not stated)	KCNQ2 pot 19 | Kir21 confirm inactive | HEK293 ctr inactive | CHO-K1 Tl ctr inactive | KCNQ1 sel pot inactive | KCNQ2 pot confirm 70 | Kir21 spec inactive | KCNQ2 W236L pot inactive
O=C(CSc1ccc([N+](=O)[O-])cc1)NCC1CCCCC1	none
COc1ccc(N2CCN(CC(O)COCCOc3ccc(Br)cc3)CC2)cc1 (configuration not stated)	none
COc1ccc2nc(SCc3ccccc3C)nc(C)c2c1	none (no result: KCNQ2 pot)
CCCCn1c(N)c(N(CCOC)C(=O)c2cc(-c3ccc(OC)cc3)nc3ccccc23)c(=O)[nH]c1=O	none
CCNc1nc(SC(C)C(=O)Nc2ccccc2)nc(N2CCOCC2)n1 (configuration not stated)	none
CSc1ccccc1NC(=O)CN(C)Cc1cccc(Cl)c1	none (no result: KCNQ2 pot)
Cc1ccsc1/C=C/C1=NCCCN1C	none
